The results in this text go back to PubChem BioAssay AID504832 (National Center for Advancing Translational Sciences (NCATS), 2011).

Out of some 310,000 compounds screened, about 18,000 (5.8%) were called active. Roughly 22% stayed inconclusive and do not appear here. The list comes from a sample in which actives are over-represented; it also holds similar structures and randomly drawn compounds. A number with no mark means an inactive call. Calls come from the whole dose curve; as a rule, active = well fitted inhibition curve with a large enough effect; inconclusive = small, poorly fitted or top-dose-only effect, or another doubt; inactive = no such curve, though single readings can be large or run the other way.
% is set by controls: 0 for no effect and ±100 for the full control effect; potency is the fitted concentration of half-maximal effect.

The test is described as follows: Primary qHTS for delayed death inhibitors of the malarial parasite plastid, 48 hour incubation. The note with it: P. falciparum luciferase growth in erythrocytes; series mostly up to 28.7 µM; activity change, negative = inhibition: at the top concentration. In outline: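 Luciferase-expressing P. falciparum in infected erythrocytes (2% hematocrit, 0.1% parasitemia final) in RPMI 1640/0.5% Albumax were exposed to compound for 48 hours at 37 C, 5% CO2; growth read as luminescence.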
(In general: qHTS replaces the single test concentration by a dilution series.)
With `O=C(N[C@@H](Cc1ccccc1)C(=O)OCc1ccccc1)c1nc[nH]c1C(=O)N[C@@H](Cc1ccccc1)C(=O)OCc1ccccc1`, the “activity change, negative = inhibition” value was 25.2%.

With `CCCOc1cccc(C(=O)Nc2ccccc2C(=O)N2CCN(C)CC2)c1`, the “activity change, negative = inhibition” value was 30.4%.

Consider `COc1ccccc1C(=O)NCc1nnc(SC(C)C(=O)Nc2nccs2)n1C` (stereo unspecified), for which the “activity change, negative = inhibition” value is 1.13%.

As for `Cc1ccc(S(=O)(=O)N2CCC(C)CC2)cc1C(=O)NCc1ccccn1`, the “activity change, negative = inhibition” value was 7.37%.

Turning to `COc1ccc(OC)c(C2C3=C(N=c4s/c(=C\c5cccc(O)c5)c(=O)n42)c2ccccc2CC3)c1` (stereo unspecified), the Potency is 5.86 µM (active).

With `O=C(COC(=O)c1cnccn1)Nc1ccc(Cl)cc1C(F)(F)F`, the “activity change, negative = inhibition” value is 13.7%.

Take `CCN(CC)C(=O)c1nc[nH]c1C(=O)N(C)Cc1ccccc1`: the “activity change, negative = inhibition” value was 51.8%.

As for `CC1CCN(C(=O)/C(=C\c2ccccc2)NC(=O)c2ccccc2)CC1`, the “activity change, negative = inhibition” value was 0.253%.

On to `O=S(=O)(Nc1ccccc1)c1ccc(NS(=O)(=O)c2cccs2)cc1`, for which the “activity change, negative = inhibition” value is 4.5%.

Consider `CC1CC(C)CN(C(=O)COC(=O)c2ccc3ncsc3c2)C1` (stereo unspecified), for which the “activity change, negative = inhibition” value is 9.65%.

`CC(=O)Nc1cccc(NC(=O)c2ccc3c(c2)CCN3S(C)(=O)=O)c1`: the “activity change, negative = inhibition” value is 11.6%.

In the case of `O=C(Nc1cccc(S(=O)(=O)NC2=NCCC2)c1)C1CCCCC1`, the “activity change, negative = inhibition” value is -2.52%.

With `CCCOc1ccc(C(=O)C(CCC(CNCC)C(=O)c2ccc(OCCC)cc2)CNCC)cc1` (stereo unspecified), the Potency was 1.85 µM (active).

Take `CCN(CC(=O)NCCCN1CCOCC1)S(=O)(=O)c1cc(Cl)ccc1Cl`: the “activity change, negative = inhibition” value is 25.9%.

For `COc1cc(OC)c(NC(=O)c2ccc(Br)o2)cc1Cl`, the Potency is 8.28 µM (active).

Regarding `CCN(CC(=O)NCc1cccs1)C(=O)c1ccc(OC)c(S(=O)(=O)N2CCOCC2)c1`, the “activity change, negative = inhibition” value was 1.87%.

In the case of `Cc1ccc2occ(/C=N/NC(=O)c3ccccc3C)c(=O)c2c1`, the “activity change, negative = inhibition” value is 33.4%.

For `CN1c2ccc([N+](=O)[O-])cc2C(C)(C)C12C=Cc1cc(C(=O)O)ccc1O2` (stereo unspecified), the activity change, negative = inhibition was 16.2% [at 0.00184 µM].

With `CCCc1cc(=O)oc2c(C)c(O)c(CN3CCCCC3)cc12`, the Potency was 1.65 µM (active).

For `CN(c1ccccc1)S(=O)(=O)c1ccc2[nH]c(=O)[nH]c2c1`, the “activity change, negative = inhibition” value was 12%.

For the compound `CC1=NCCN1S(=O)(=O)c1cccc([N+](=O)[O-])c1`, the “activity change, negative = inhibition” value is 58.3%.

Turning to `O=C1NCCn2nc3ccccc3c21`, the “activity change, negative = inhibition” value is 2.57%.

Take `CC(=O)Nc1ccc(NC(=O)COc2ccc(-c3ccccc3)cc2)cc1`: the “activity change, negative = inhibition” value was 4.83%.

Regarding `CCOc1ccc(CN(Cc2ccco2)C(c2cccs2)c2nnnn2C(C)(C)C)cc1` (stereo unspecified), the Potency is 3.29 µM (active).

For the compound `CCOC(=O)CCCNC(=O)COC(=O)/C=C/c1ccc2c(c1)OCO2`, the “activity change, negative = inhibition” value is 397%.

Turning to `Cc1ccc(S(=O)(=O)N(C)CC(=O)NC2CCCC2)cc1`, the “activity change, negative = inhibition” value was -26.8%.

`Cc1ccc2nc(-c3cccc(Br)c3)cc(C(=O)Nn3cnnc3)c2c1`: the “activity change, negative = inhibition” value is 50.9%.

Consider `CCOC(=O)c1c(NC(=O)CCC(=O)NCc2ccco2)sc2c1CCCC2`, for which the “activity change, negative = inhibition” value was -6.78%.

For `CCOC(=O)N1CCN(S(=O)(=O)c2ccc(Br)cc2)CC1`, the “activity change, negative = inhibition” value was 37.3%.

Take `O=C(CN1CCN(S(=O)(=O)/C=C/c2ccccc2)CC1)Nc1ccc(N2CCOCC2)cc1`: the “activity change, negative = inhibition” value is -23.2%.

Consider `COc1ccc(Cl)cc1NC(=O)CCN1CCOCC1`, for which the “activity change, negative = inhibition” value was -10.9%.

On to `CCc1cc(=O)oc2c(C)c(OCC(=O)N3CC[C@@]4(O)CCCC[C@H]4C3)ccc12`, for which the “activity change, negative = inhibition” value is -23.9%.

On to `COc1cc(C(=O)N2CCN(C3CCC(C)CC3)CC2)cc(OC)c1OC` (stereo unspecified), for which the “activity change, negative = inhibition” value is -13.2%.

Consider `CC(c1ccccn1)N(C)C(=O)c1ccc2nc(Cc3cccc(Cl)c3)oc2c1` (stereo unspecified), for which the “activity change, negative = inhibition” value was 14%.

As for `O=C(NC(Cc1ccc(O)cc1)C(=O)O)/C(=C/c1ccccc1)NC(=O)c1ccccc1` (stereo unspecified), the “activity change, negative = inhibition” value was 78.7%.

As to `CC(CCc1ccccc1)NC(=O)c1cnc(Cl)c(Cl)c1` (stereo unspecified), the “activity change, negative = inhibition” value was 5.45%.

With `Cc1cccc(OCC(=O)Nc2ccc(C(=O)O)cc2NC(=O)COc2cccc(C)c2)c1`, the “activity change, negative = inhibition” value was 24%.

Consider `CCn1c(SCC(=O)NCc2ccco2)nnc1-c1ccc(N)cc1`, for which the “activity change, negative = inhibition” value is 19.4%.

On to `Cc1n[nH]c(=O)c2c(NC(=O)COC(=O)c3ncc(Cl)c(Cl)c3Cl)oc(C)c12`, for which the “activity change, negative = inhibition” value was 77.2%.

Turning to `CCn1cc(C(=O)N[C@@H](C)C(=O)NCCO)c(=O)c2cc3c(cc21)OCO3`, the “activity change, negative = inhibition” value is 20.8%.

As for `COc1ccc(CC(=O)Nc2ccc3c(c2)CCC3)cc1S(=O)(=O)N1CCOCC1`, the “activity change, negative = inhibition” value is -21.2%.

Consider `CCC(=O)c1ccc(OCC(=O)OCC(=O)NC2CCCCCC2)cc1`, for which the “activity change, negative = inhibition” value was -18.2%.

For the compound `CCN(CC)S(=O)(=O)c1ccc2[nH]c(=O)cc(C(=O)N(C)C3CCS(=O)(=O)C3)c2c1` (stereo unspecified), the “activity change, negative = inhibition” value was -20.4%.

As for `COc1cccc(OC)c1C(=O)NC(=S)Nc1ccc(N2CCOCC2)c(Cl)c1`, the Potency is 14.7 µM (active).

`Cc1cc(C)n(-c2nnc(N3CCN(c4ccccc4)CC3)nn2)n1`: the Potency was 0.329 µM (active).

As for `COc1ccc(C(=O)Nc2ccccc2C(=O)NCc2ccco2)cc1`, the “activity change, negative = inhibition” value was -8.26%.

On to `CCCC1(C(=O)OC)NC(c2ccco2)C2C(=O)N(C)C(=O)C21` (stereo unspecified), for which the “activity change, negative = inhibition” value is 11.4%.

Regarding `COc1cc(F)c(C2=CC(=O)CC(C)(C)C2)cc1F`, the “activity change, negative = inhibition” value was 28.7%.

`Cc1c2cn[nH]c(=O)c2c(C)n1Cc1ccc(F)cc1`: the Potency was 11.7 µM (active).

On to `CC(C)Cc1cc(C(=O)Nc2cc(Br)ccc2O)no1`, for which the Potency is 1.85 µM (active).

In the case of `COc1ccc(-c2nc(CS(=O)(=O)CC(=O)NCc3cccc(Br)c3)c(C)o2)cc1`, the “activity change, negative = inhibition” value is 3.55%.
